Source: PubChem BioAssay AID1224864 (Chung Lab, Department of Pediatrics, Emory University, 2016)
The campaign covered roughly 2,000 compounds. About 20 (1%) were called active. How the calls were made is not given here. The list comes from a sample in which actives are over-represented; it also holds similar structures and randomly drawn compounds. Residues, ends and D or L forms follow the SMILES beside them. *: point of attachment. Boc = CC(C)(C)OC(=O)*

target: Cystic fibrosis transmembrane conductance regulator (Homo sapiens) (UniProt P13569); experiment: correctors of F508del-CFTR surface localization, primary screen, imaging, HeLa, high-content microscopy, immunofluorescence (AID 1224864); conditions: PM immunofluorescence imaging, 24 h, at 10 µM, stronger effect = higher value, relative to vehicle wells set at 100; total CFTR intensity: measured here: total cellular F508del-CFTR signal;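 further: HeLa cells stably expressing F508del-CFTR stained with 3G11 antibody against NBD1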;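 on plasma membrane CFTR intensity: mean immunofluorescence in a thin cell-margin band taken as plasma membrane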
Sequence (P13569 whole entry, looked up, stated change not applied): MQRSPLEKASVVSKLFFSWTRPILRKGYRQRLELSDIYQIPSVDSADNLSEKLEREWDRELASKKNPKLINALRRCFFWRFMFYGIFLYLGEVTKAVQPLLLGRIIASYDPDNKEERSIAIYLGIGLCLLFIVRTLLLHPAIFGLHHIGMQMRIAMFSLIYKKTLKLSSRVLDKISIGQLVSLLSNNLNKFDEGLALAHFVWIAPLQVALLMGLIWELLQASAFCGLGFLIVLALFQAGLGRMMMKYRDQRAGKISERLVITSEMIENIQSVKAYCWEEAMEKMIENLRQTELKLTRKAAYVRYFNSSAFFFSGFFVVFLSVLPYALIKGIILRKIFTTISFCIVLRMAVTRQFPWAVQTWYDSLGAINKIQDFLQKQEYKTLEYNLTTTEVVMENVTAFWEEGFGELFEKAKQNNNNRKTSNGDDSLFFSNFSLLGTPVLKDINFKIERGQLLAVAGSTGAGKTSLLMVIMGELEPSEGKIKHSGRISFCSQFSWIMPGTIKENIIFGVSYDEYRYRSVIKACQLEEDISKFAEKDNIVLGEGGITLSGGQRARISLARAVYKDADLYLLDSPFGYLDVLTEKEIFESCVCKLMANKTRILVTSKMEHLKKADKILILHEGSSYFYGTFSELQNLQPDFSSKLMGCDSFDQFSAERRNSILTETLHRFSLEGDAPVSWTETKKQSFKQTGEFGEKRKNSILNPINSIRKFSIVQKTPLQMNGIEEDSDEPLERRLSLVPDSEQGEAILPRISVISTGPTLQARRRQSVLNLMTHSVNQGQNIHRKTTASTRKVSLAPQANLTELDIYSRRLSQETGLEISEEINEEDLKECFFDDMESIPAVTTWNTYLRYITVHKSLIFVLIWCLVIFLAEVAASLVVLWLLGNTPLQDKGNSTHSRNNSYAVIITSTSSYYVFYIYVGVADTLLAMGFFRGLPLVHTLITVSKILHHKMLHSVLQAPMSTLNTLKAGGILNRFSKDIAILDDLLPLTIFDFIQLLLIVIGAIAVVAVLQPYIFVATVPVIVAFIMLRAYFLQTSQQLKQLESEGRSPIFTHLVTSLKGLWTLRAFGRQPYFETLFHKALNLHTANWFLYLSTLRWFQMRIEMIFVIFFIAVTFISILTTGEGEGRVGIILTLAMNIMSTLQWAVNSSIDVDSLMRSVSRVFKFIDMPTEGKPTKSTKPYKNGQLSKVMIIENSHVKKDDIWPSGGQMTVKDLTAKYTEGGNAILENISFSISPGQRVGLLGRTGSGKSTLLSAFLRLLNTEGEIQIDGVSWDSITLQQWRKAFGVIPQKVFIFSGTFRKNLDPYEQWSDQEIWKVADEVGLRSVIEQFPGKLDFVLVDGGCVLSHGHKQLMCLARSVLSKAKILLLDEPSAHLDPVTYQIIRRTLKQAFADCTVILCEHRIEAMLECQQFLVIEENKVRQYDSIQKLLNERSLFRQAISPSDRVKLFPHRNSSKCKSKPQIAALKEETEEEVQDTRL

| Compound | plasma membrane CFTR intensity | total CFTR intensity |
| --- | --- | --- |
| CCOC(=O)c1oc2cc(OCC(N)=O)ccc2c(=O)c1-c1ccc(OC)c(OC)c1 | 82% (inactive) | 82% |
| CC12CCC(C(=O)NNc3ccccc3)(C(=O)C1=O)C2(C)C (stereo unspecified) | 92% (inactive) | 88% |
| CCOC(=O)Cn1c(C)cc(=O)c2ccccc21 | 114% (inactive) | 113% |
| O=C(O)c1ccc(OCCn2ccnc2)cc1 | 77% (inactive) | 82% |
| Cc1cc(O)c(C(=O)Cc2csc(C)n2)c(O)c1 | 110% (active) | 127% |
| Fc1ccccc1CNCCC(Cc1ccccc1)c1ccc2c(c1)OCO2 (stereo unspecified) | 171% (inactive) | 228% |
| O=C1CCCCCN1Cc1ccccc1 | 86% (inactive) | 90% |
| CS(=O)(=O)Oc1ccc2c(c1)O/C(=C\C=C\c1ccccc1)C2=O | 92% (inactive) | 97% |
| C[C@@H]1C[C@H](Nc2ccccc2)c2ccccc2N1C(=O)c1cccnc1 | 97% (inactive) | 103% |
| CCOCc1cc(C)[nH]c(=O)c1C#N | 80% (inactive) | 83% |
| C/C(CCc1oc2ccc(Cl)cc2c1-c1ccc(C)o1)=N\O | 91% (inactive) | 97% |
| Cc1ccc(/C=N/Nc2nc(C(C)(C)C)cs2)o1 | 135% (active) | 153% |
| COc1ccc2c3c([nH]c2c1)C1(NCC3)C(=O)Nc2ccccc21 (stereo unspecified) | 85% (inactive) | 81% |
| COc1ccc2[nH]c3c(c2c1)CCNC3C1CC=C(C)CC1 (stereo unspecified) | 99% (inactive) | 117% |
| Cc1cc(C)cc(Nc2nc3c([nH]2)c(=O)n(C)c(=O)n3C)c1 | 98% (inactive) | 95% |
| CCNC(=O)C(Cc1ccccc1)NC(=O)OCc1ccccc1 (stereo unspecified) | 81% (inactive) | 80% |
| CC(=O)c1c[nH]c2ccc(C)cc2c1=O | 83% (inactive) | 84% |
| CC1(C)O[C@@H]2C[C@H]3[C@@H]4CCC5=CC(=O)C=C[C@]5(C)[C@@]4(F)[C@@H](O)C[C@]3(C)[C@]2(C(=O)CO)O1 | 109% (inactive) | 114% |
| CC(C)(C)OC(=O)N1CCCC1C(=O)NC(Cc1ccccc1)C(=O)O (stereo not drawn) (Boc-Pro-Phe-OH; configuration not given here) | 96% (inactive) | 102% |
| CCOC(=O)C1=C(N)Oc2c(c(=O)[nH]c3ccccc23)C1c1ccccc1 (stereo unspecified) | 93% (inactive) | 96% |
| CC(C)CN(C)Cc1c(C(=O)N2CCc3ccccc3C2)nc2ccc(Cl)cn12 | 77% (inactive) | 81% |
| COc1cc(-c2nnc(-c3cccs3)o2)cc(OC)c1OC | 96% (inactive) | 87% |

| Compound | plasma membrane CFTR intensity | total CFTR intensity |
| --- | --- | --- |
| O=C(c1ccco1)N(CCC(c1ccccc1)c1ccco1)Cc1ccco1 (stereo unspecified) | 99% (inactive) | 101% |
| CCn1c(C)cc2c(c1=O)C(c1ccccc1)C(C(=O)OC)=C(N)O2 (stereo unspecified) | 90% (inactive) | 94% |
| CC(=O)N1CC23C=CC(CC2CC12CCCCCC2)O3 (stereo unspecified) | 73% (inactive) | 77% |
| C[C@]12CC[C@@H]3c4ccc(O)cc4CC[C@H]3[C@@H]1CC[C@@H]2OC(=O)CCC(=O)O | 78% (inactive) | 84% |
| COc1cc(C(=O)Nc2ccc(N(C)C)cc2)c([N+](=O)[O-])cc1OC | 100% (inactive) | 106% |
| Cc1cccc(-c2ncc(CN3CCN(CC(C)C)C(CCO)C3)cn2)c1 (stereo unspecified) | 80% (inactive) | 81% |
| COc1ccc2c(c1OC)C(C1c3c(cc4c(c3OC)OCO4)CCN1C)OC2=O (stereo unspecified) | 116% (inactive) | 112% |
| CCOC(=O)c1ccc(NC(=S)NCCc2ccccc2F)cc1 | 81% (inactive) | 78% |
| FC(F)(F)c1ccc(-c2noc(CN3CCCN(C4CCCCC4)CC3)n2)cc1 | 95% (inactive) | 100% |
| CCOC(=O)C1C(=O)OC2(CCOC(C)(C)C2)C1C(=O)OCC (stereo unspecified) | 90% (inactive) | 87% |
| S=C(NCc1ccccc1)NCc1cccc(CNC(=S)NCc2ccccc2)c1 | 79% (inactive) | 81% |
| CC(=O)[C@@]1(O)CC[C@H]2[C@@H]3CCC4=CC(=O)CC[C@]4(C)[C@H]3CC[C@@]21C | 88% (inactive) | 89% |
| COc1ccc(OC)c(NC2=C(Cl)C(=O)N(Cc3ccccc3)C2=O)c1 | 88% (inactive) | 100% |
| CCCC1O[C@@H]2C[C@H]3[C@@H]4CCC5=CC(=O)C=C[C@]5(C)[C@H]4[C@@H](O)C[C@]3(C)[C@]2(C(=O)CO)O1 (stereo partly specified) | 123% (active) | 137% |
| C#C[C@]1(O)CC[C@H]2[C@@H]3CCc4cc(O)ccc4[C@H]3CC[C@@]21C | 113% (inactive) | 106% |
| CCc1cc(=O)oc2cc(OCC=C(C)C)ccc12 | 95% (inactive) | 98% |
| COc1ccc(NC(=O)N2CCCCC2c2cccnc2)cc1 (stereo unspecified) | 84% (inactive) | 84% |
| COc1ccc(/C=N\NC(=O)CCc2c(C)n[nH]c2C)c(OC)c1OC | 82% (inactive) | 77% |
| CC(=O)N=c1sc(S(N)(=O)=O)nn1C | 125% (active) | 144% |
| CCOc1ccccc1OCCOc1ccc(F)cc1 | 86% (inactive) | 86% |
| CCc1cc(=O)oc2cc(C)c(CN3CCCC(C)C3)c(O)c12 (stereo unspecified) | 88% (inactive) | 88% |
